Screening results: PubChem BioAssay, National Center for Advancing Translational Sciences (NCATS)
APE1 inh = blocks human APE1 abasic DNA cleavage; P27695; recombinant APE1, TAMRA/BHQ-2 abasic DNA cleavage fluorescence; Potency, µM (titrated, usually from 65.8 µM), for inactives: at the top dose activity change, negative = inhibition, hits mostly inhibitors; 0.35% of 350,000 active;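 also: plate controls were vehicle for no effect and reference inhibitor for full effect; nearly all actives have a fitted effect of over 55% in size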
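Readout is kinetic fluorescence (ex 525, em 598 nm) from cleavage of 50 nM TAMRA/BHQ-2 THF abasic duplex by 0.75 nM APE1, compound added 15 min beforehand at RT.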
BLM inh = Bloom syndrome helicase (human) inhibition. P54132. recombinant BLM DNA unwinding, fluorescence dequenching. Potency, µM (series often up to 56.1 µM), inactives show at the highest dose activity change, negative = inhibition, usual class: inhibitors. 0.2% of 350,000 active;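 also: plate controls were vehicle for no effect and no enzyme for full effect; nearly all actives have a fitted effect of over 35% in size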
L3MBTL1 inh = inhibitors of human L3MBTL1. AID 485360. 0.66% of 230,000 active. Potency, µM (doses to about 57.1 µM), for inactives: at the top dose activity, negative = inhibition, hits mostly inhibitors. AlphaScreen L3MBTL1–H3K9me1 peptide binding; also: nearly all actives have a fitted effect of over 60% in size
Target sequence (Q9Y468 whole entry, looked up): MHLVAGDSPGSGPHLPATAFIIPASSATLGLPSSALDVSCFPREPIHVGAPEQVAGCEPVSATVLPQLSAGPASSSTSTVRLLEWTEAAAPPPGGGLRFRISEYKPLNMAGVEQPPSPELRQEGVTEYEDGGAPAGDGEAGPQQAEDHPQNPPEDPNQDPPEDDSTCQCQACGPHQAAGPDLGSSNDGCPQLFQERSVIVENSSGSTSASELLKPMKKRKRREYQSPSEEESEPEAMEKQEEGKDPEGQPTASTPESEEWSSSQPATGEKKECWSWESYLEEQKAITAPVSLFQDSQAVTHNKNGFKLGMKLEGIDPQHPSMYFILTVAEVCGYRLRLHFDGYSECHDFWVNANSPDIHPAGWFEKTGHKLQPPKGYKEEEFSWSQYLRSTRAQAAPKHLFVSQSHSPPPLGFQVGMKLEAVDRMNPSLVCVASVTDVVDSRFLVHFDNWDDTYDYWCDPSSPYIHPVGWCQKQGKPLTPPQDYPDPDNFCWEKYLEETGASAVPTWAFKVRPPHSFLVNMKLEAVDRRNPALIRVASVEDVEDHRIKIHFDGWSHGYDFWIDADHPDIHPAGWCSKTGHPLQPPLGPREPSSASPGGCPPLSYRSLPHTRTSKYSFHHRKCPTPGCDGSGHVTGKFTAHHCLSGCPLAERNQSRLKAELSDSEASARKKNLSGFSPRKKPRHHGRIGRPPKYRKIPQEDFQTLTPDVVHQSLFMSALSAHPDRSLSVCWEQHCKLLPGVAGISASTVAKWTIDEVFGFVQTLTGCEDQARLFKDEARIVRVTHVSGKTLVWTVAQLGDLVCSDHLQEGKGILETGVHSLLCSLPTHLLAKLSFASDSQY
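Read-out is AlphaScreen signal from streptavidin donor and nickel chelate acceptor beads (10 ug/mL final each) bridging L3MBTL1 (50 nM) and biotinylated K9-monomethylated H3(1-15) peptide (75 nM), after 30 min compound exposure at room temperature.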
RGS12 GoLoco inh = RGS12 GoLoco-Gai1 interaction inhibition. P63096. Gai1:RGS12 GoLoco peptide FP, rhodamine, 10 min. Potency, µM (top dose mostly 61.6 µM), inactives show top-dose activity, negative = inhibition, hits mostly inhibitors. 0.44% of 230,000 active; active = well fitted inhibition curve with a large enough effect, not every such curve was filed as active; inactive = no such curve, though single readings can be large or run the other way; also: nearly all actives have a fitted effect of over 30% in size
JMJD2E inh = blocks human JMJD2E demethylase activity; B2RXH2; JMJD2E catalytic domain, FDH-coupled NADH fluorescence (FDH is formaldehyde dehydrogenase); Potency, µM (highest dose often 57.1 µM), for the others: top-dose activity change, negative = inhibition, most hits filed as inhibitors; 1.6% of 230,000 active; AID 2147; active = well fitted inhibition curve with a large enough effect, not every such curve was filed as active; inconclusive = small, poorly fitted or top-dose-only effect, or another doubt; inactive = no such curve, though single readings can be large or run the other way;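 also: 0% = wells with enzyme and -100% = buffer wells without enzyme; nearly all actives have a fitted effect of over 50% in size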
RECQ1 inh = inhibitors of human RECQ1 DNA helicase | RECQ1 DNA unwinding, red fluorescence kinetic read | Potency, µM (highest dose often 57.3 µM), inactives show at the highest dose activity, negative = inhibition, hits mostly inhibitors | 0.54% of 240,000 active;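 also: plate controls were vehicle for no effect and no enzyme for full effect; nearly all actives have a fitted effect of over 30% in size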
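RECQ1T1 50 nM; forked duplex (20 bp + 30-nt ss tails) 200 nM, ATP 2 mM final; pH 8.0, 2 mM MgCl2, 2.5 ug/ml poly(dI-dC); 15 min compound preincubation; discontinuous kinetic read over 2 h at RT.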
An asterisk follows results filed as active; i = inactive; ? = inconclusive; nt = not tested or not shown; ! = not confirmed by another sample; [ ] = remark or other dose. This excerpt belongs to a sample that is enriched for hits. Unless noted, calls follow the shape of the dose curve; as a rule, active = well fitted curve in the direction sought with a large enough effect; inconclusive = small, poorly fitted or top-dose-only effect, or another doubt; inactive = no such curve, though single readings can be large; an effect the other way counts as inactive or inconclusive. Unless noted, % is scaled to controls: 0 for no effect and ±100 for the full control effect; potency is read from the fitted curve at half-maximal effect.

SMILES | APE1 inh | BLM inh | L3MBTL1 inh | RGS12 GoLoco inh | JMJD2E inh | RECQ1 inh
CCN1CCN(Cc2ccc(C)cc2)CC1 | -2.7% | -0.3% | 2.8% | 2.8% | 0.6% | 6.8%
CC1CCCCC1NC(=O)Cn1nnc2ccccc2c1=O (centres undefined) | 13.7% | 0.2% | 3.3% | 1.2% | -7.0% | i
O=C(N/N=C/C1C(=O)NC(=S)N(c2ccccc2)C1=O)c1cc(Br)c(O)c(Br)c1 (centres undefined) | -4.1% | 1.2% | 12.6µM* | -19.0% | 22.4µM* | ?
N[C@@H](CP(=O)(O)O)C(=O)O | nt | nt | nt | 2.6%[14.2 µM] | nt | nt
CN(C)C(=S)SSC(=S)N(C)C | -2.1% | -2.8% | 63.9% | 3.16µM*! | 25.1µM* | -5.4%
C=CCNC(=S)/N=C/c1c(O)[nH]c(=O)[nH]c1=O | -0.5% | -9.6% | 3.6% | 21.0% | 2.51µM* | i
CN1/C(=C\C=C2C(=O)NC(=S)NC2=O)C(C)(C)c2ccccc21 | 2.9% | -28.7% | 3.7% | -151.0% | -4.8% | -1.4%
Cc1ccc(N2C(=O)NC(=O)/C(=C/C=C/c3ccco3)C2=O)cc1 | ? | 4.6% | ? | 22.5% | -22.1% | 20µM*
Cn1ncnc2c(=O)n(C)c(=O)nc1-2 | ? | 1.12µM* | -19.2% | -14.2% | 3.98µM* | ?
O=C1NC(=O)C(=Cc2ccc(-c3ccccc3[N+](=O)[O-])o2)C(=O)N1 | 17.1% | -1.0% | nt | 7.3% | 20µM* | -4.5%
Nc1nc(=S)c2ncn([C@H]3O[C@@H](CO)[C@@H](O)[C@@H]3O)c2[nH]1 | 11.3%[21 µM] | 4.9%[21.4 µM] | nt | -1.4%[21.6 µM] | -11.1%[25.5 µM] | -0.4%[25.9 µM]
CC(=O)Nc1cc([As](=O)(O)O)ccc1O | 6.1% | -0.4% | -10.2% | 12.2% | 4.5% | -3.0%
O=C1NC(=O)C(=Cc2coc3ccccc3c2=O)C(=O)N1 | -1.1% | -3.6% | nt | 15.8% | 20µM* | 10.2%
ClC1=C(Cl)C(Cl)(C2(Cl)C(Cl)=C(Cl)C(Cl)=C2Cl)C(Cl)=C1Cl | 11.2µM* | -8.1% | nt | nt | nt | ?
CC(C)(C)c1cc(C=C(C#N)C#N)cc(C(C)(C)C)c1O | ? | nt | -19.8% | 9.8% | 19.0% | ?
Cc1cccc(CN2CCN(Cc3ccc(Cl)cc3)CC2)c1 | 0.6% | 2.6% | nt | 6.5% | 15.8µM* | -6.3%
Cc1cc(C)cc(OP(=O)(Oc2cc(C)cc(C)c2)Oc2cc(C)cc(C)c2)c1 | 1.4% | nt | nt | 4.1% | nt | -0.5%
CCNC1(c2cccs2)CCCCC1=O (centres undefined) | 5.3%[21 µM] | nt | nt | nt | nt | nt
CC1(C)OC(c2ccccc2)=C/C(=C/C=C2C(=O)NC(=S)NC2=O)O1 | -11.1% | 22.4µM* | ? | -37.9% | -8.7% | 25.1µM*
COc1ccc(/C=N/N=C(/N)N[N+](=O)[O-])c(OC)c1 | 2.8% | 1.3% | -3.2% | 6.8% | ? | i
CC1=C(O)C(=O)[C@H]2O[C@@H]2C1=O | ? | -1.3% | nt | -5.7% | ? | -11.7%
CC(C)c1ccc(N2C(=O)NC(=O)/C(=C/C=C/c3ccco3)C2=O)cc1 | ? | -21.4% | ? | 125.5% | -17.4% | ?
COc1cc(/C=C2\C(=O)NC(=O)N(c3ccccc3)C2=O)cc(OC)c1OC | -2.4% | -2.8% | nt | -7.4% | -15.4% | -13.3%
Brc1c(NC2=NCCN2)ccc2nccnc12 | -3.8% | -2.7% | -1.6% | 1.3% | 20µM* | 10.3%
Cc1cc(C)cc(N2C(=O)NC(=O)/C(=C\C=C\c3ccco3)C2=O)c1 | 12.3% | 1.8% | ? | 94.7% | -14.0% | 14.1µM*
SMILES | APE1 inh | BLM inh | L3MBTL1 inh | RGS12 GoLoco inh | JMJD2E inh | RECQ1 inh
O=C(CSC1c2ccccc2-c2ccccc21)N/N=C/c1ccccc1O | -3.6% | -13.5% | nt | 11.6% | 25.1µM* | -20.5%
CN1CCC(c2c[nH]c3ccccc23)C1 (centres undefined) | -11.0% | 1.5% | nt | -0.3% | 22.4µM* | 7.3%
CCC(C)C(=O)OC1C2CC3=C4CC(=O)OC(c5ccoc5)[C@]4(C)CCC3[C@@](C)(C2=O)C(CC(=O)OC)C1(C)C (some centres undefined) | ? | -7.6% | nt | -5.8% | -3.4% | 13.3%
COc1ccc2c(CN3CC=C(c4ccccc4)CC3)cc(=O)oc2c1 | -3.4% | -3.2% | nt | -0.7% | ? | -6.4%
O=C1NC(=O)C(=Cc2csc3ccccc23)C(=O)N1 | 3.2% | 2.6% | 3.3% | 4.2% | ? | -0.3%
NC(CCl)=N[C@H]1CN2CCC1CC2 | nt | nt | nt | 9.0%[14.2 µM] | nt | nt
CC1CN(c2ccccc2)NC1=O (centres undefined) | 0.0% | 8.7% | ? | -1.3% | -1.9% | 21.2%
C[C@H]1C[C@H](C)C(=O)[C@@H]([C@H](O)CC2CC(=O)NC(=O)C2)C1 | nt | -2.2% | nt | -1.9% | 8.5% | -4.3%
Cc1ccc2c(CN3CC=C(c4ccccc4)CC3)cc(=O)oc2c1C | -7.7% | 59.6% | -4.3% | nt | 25.1µM* | -1.3%
Nc1ccccc1Cl | ? | nt | 2.4% | 50.1µM* | nt | -0.2%
CCn1c(SCC(=O)Nc2nncs2)nnc1-c1ccco1 | 64.4% | -3.7% | nt | nt | nt | nt
COc1cc(C=C(C#N)C#N)cc(O)c1O | -5.6% | nt | nt | 17.3% | 11.2µM* | i
Cc1cc(OCC(=O)OC(C)(C)C)c2c3c(c(=O)oc2c1)CCC3 | -5.1% | -1.0% | 2.7% | -2.9% | 4.47µM* | -10.5%
CCC12CCN(CC3CC3)CC1Oc1c(C)cccc12 (centres undefined) | 7.5% | nt | nt | nt | nt | nt
Cn1c(=O)c2c(nc(N/N=C/c3c(O)n(-c4ccccc4)c(=S)[nH]c3=O)n2C)n(C)c1=O | -3.9% | 2.0% | 9.0% | 6.3% | 25.1µM* | -8.1%
CCc1ccc2c(CN3CC=C(c4ccccc4)CC3)cc(=O)oc2c1 | 3.4% | -13.2% | 4.2% | 10.6% | 14.1µM* | -8.5%
CC(=O)Nc1cccc([As](=O)(c2cccc(NC(C)=O)c2)c2cccc(NC(C)=O)c2)c1 | -8.7% | 24.0% | 1.3% | 5.01µM* | -2.4% | i
O=C1NC(=O)C(=C/C=C/c2coc3ccc(Br)cc3c2=O)C(=O)N1 | ? | -13.9% | -27.3% | -176.0% | -6.4% | 35.5µM*
C[C@@H]1CC[C@@]2(OC1)O[C@H]1[C@@H](O)[C@H]3[C@@H]4CC[C@H]5C[C@@H](O[C@@H]6O[C@H](CO)[C@H](O[C@@H]7O[C@H](CO)[C@@H](O)[C@H](O[C@@H]8OC[C@@H](O)[C@H](O)[C@H]8O)[C@H]7O[C@@H]7O[C@H](CO)[C@@H](O)[C@H](O[C@@H]8O[C@H](CO)[C@@H](O)[C@H](O)[C@H]8O)[C@H]7O)[C@H](O)[C@H]6O)[C@H](O)C[C@]5(C)[C@H]4CC[C@]3(C)[C@H]1[C@@H]2C | 14.0% | nt | nt | -18.8% | nt | -9.4%
